Screen size: about 310,000 compounds; about 11,000 (3.5%) were called active. Not shown: some 4% with an inconclusive outcome. Shown is part of a subset that was picked to be rich in actives. Values without a mark were called inactive. Calls come from the whole dose curve; as a rule, active = well fitted inhibition curve with a large enough effect; inconclusive = small, poorly fitted or top-dose-only effect, or another doubt; inactive = no such curve, though single readings can be large or run the other way.
Potency is the fitted concentration of half-maximal effect.

In this assay the target is 4'-phosphopantetheinyl transferase ffp (Bacillus subtilis) (UniProt Q9F4F7). In words: qHTS Assay for Inhibitors of Bacillus subtilis Sfp phosphopantetheinyl transferase (PPTase).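 For largest response in the series, negative = inhibition: 0% = enzyme reaction without inhibitor and -100% = no enzyme wells.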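 Note: the enzyme is Sfp with the accession as filed and its product quenches rhodamine fluorescence.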 As to conditions: Biochemical Sfp PPTase activity. The text has this:
Assay Submitter: Michael Burkart, University of California, San Diego
Screening Center PI: Austin, C.P.
Screening Center: NIH Chemical Genomics Center [NCGC]
The covalent attachment of a phosphopantetheinyl (4'-PP) arm to a variety of synthases and other proteins is a key posttranslational protein modification. The 4'-PP is installed on the proteins post-translationally from coenzyme A (CoA) on a conserved serine residue by action of phosphopantetheinyl transferase (PPTase) enzymes. Phosphopantetheinylation is essential for synthase activity, and removal of the PPTase gene precludes natural product synthesis in microorganisms, or in the case of fatty acid biosynthesis, renders the organism unviable. PPTase enzymes belong to a distinct structural superfamily. Within bacteria, these enzymes are grouped into two classes based upon primary structure, the AcpS-Type and Sfp-Type PPTases.
Sfp-type PPTases, corresponding to an activator of surfactin production in Bacillus subtilis, are responsible for modifying type I polyketide and nonribosomal peptide synthases of prokaryotes. Sfp-type PPTases are responsible for the activation of a variety of pathogen-associated virulence factors. Among these compounds are toxins such as mycolactone from Mycobacterium ulcerans, siderophores such as vibriobactin from Vibrio cholerae or mycobactin from Mycobacterium tuberculosis, as well as the mycolic acids which form the waxy cell wall of Mycobacteria. The biosyntheses of these natural products are considered attractive targets for drug design.
In search of small molecule Sfp-PPTase inhibitors, a fluorescence quenching assay was developed for detection of Bacillus subtilis Sfp-PPTase enzymatic activity in a miniaturized high-throughput format. The consensus ybbr acceptor peptide […] was N-terminally labeled with Black Hole Quencher-2 (BHQ-2) and used in combination with rhodamine-labeled coenzyme A as a co-substrate.
Inhibition of Sfp-PPTase was detected by recording the fluorescence intensity change over a 30-minute reaction period at a 525 nm excitation and 598 nm emission. Reagents were supplied by Michael Burkart and Timothy Foley, University of California at San Diego.
This BioAssay deposition is for validation of the developed Sfp-PPtase assay.
Assay Buffer: 50 mM Hepes-Na pH 7.6, 10 mM MgCl2, 0.01% Nonidet P-40, and 0.01% BSA.
3 uL of Sfp-PPTase enzyme (final concentration 15 nM) and 1 uL of substrate mixture (final concentration for rhodamine-CoA and BHQ-2-YbbR 5 uM and 12.5 uM, respectively) dispensed in columns 1, 2, 5 - 48. Columns 1 and 2 used to generate neutral control (uninhibited reaction)
Three uL of reagents, consisting of buffer (in columns 3 and 4 as negative control) and Sfp-PPTase (in columns 1, 2, 5 - 48) were dispensed into 1,536-well Greiner black solid bottom plate. Compounds (23 nL) were transferred via Kalypsys pintool equipped with 1,536-pin array. The plate was incubated for 15 min at room temperature, followed by the addition of 1 uL substrate to start the reaction. The plate was then centrifuged at 1000 rpm for 15 seconds, and the fluorescence intensity recorded on a ViewLux High-throughput CCD imager (Perkin-Elmer) using standard BODIPY optics (525 nm excitation and 598 nm emission). The plate was then incubated for 30 minutes, and a second read on the ViewLux was performed. The fluorescence intensity difference over the 30-minute period was used to calculate the respective reaction rate for each well.
(Quantitative high-throughput screening tests each substance at several concentrations.)
Turning to `CN1CCN(C(=O)c2cnn(-c3ccccc3)c2NC(=O)c2ccc([N+](=O)[O-])cc2)CC1`, the largest response in the series, negative = inhibition was 1.55%.

With `CC(C)c1cnc(NC(=O)Cc2ccccc2)s1`, the largest response in the series, negative = inhibition is 26.8%.

Consider `O=C(CCCN1C(=O)/C(=C\c2ccccc2)SC1=S)Nc1ccccc1O`, for which the largest response in the series, negative = inhibition is 17.9%.

Consider `CCOCCCNC(=S)Nc1ccc2nc(N3CCN(CC)CC3)cc(C)c2c1`, for which the largest response in the series, negative = inhibition was 10.7%.

`CCc1ccc(S(=O)(=O)N/N=C\c2ccc([N+](=O)[O-])o2)cc1`: the Potency is 56.2 µM (active).

Regarding `O=C1CC(Sc2ncn[nH]2)C(=O)N1c1ccccc1` (stereo unspecified), the Potency is 56.2 µM (active).

In the case of `CNC(=O)c1sc(NCc2ccccc2OC)nc1C`, the largest response in the series, negative = inhibition is -19.7%.

In the case of `CCOC(=O)N1CCN(C(=O)C2CCN(c3ncnc4c3sc3cccc(F)c34)CC2)CC1`, the largest response in the series, negative = inhibition was -3.49%.

Regarding `c1ccc(COc2ccccc2CNCc2cccnc2)cc1`, the Potency is 56.2 µM (active).

Regarding `COc1cc(OC)c(NS(=O)(=O)c2cn(C)cn2)cc1Cl`, the largest response in the series, negative = inhibition is 14.3%.

As to `Cc1ccc(C(=O)CSc2ccccc2C(=O)O)cc1`, the largest response in the series, negative = inhibition was 13.7%.

In the case of `CCOc1ccccc1N1CCN(C(=S)Nc2ccc(S(N)(=O)=O)cc2)CC1`, the largest response in the series, negative = inhibition was -3.97%.

For `CC[C@@]12C=C(/C=C/c3ccccc3)[C@](CC)(C1)[C@H](c1ccccc1)CC2=O`, the largest response in the series, negative = inhibition is -22.6%.

For `CCOc1ccccc1CN1CCN(C2CCC2)CC1CCO` (stereo unspecified), the largest response in the series, negative = inhibition is 17.6%.

Turning to `O=C(CN1C(=O)S/C(=C\c2ccccc2F)C1=O)NCCCn1ccnc1`, the largest response in the series, negative = inhibition was 16.3%.

On to `COc1ccc2[nH]c3c(C)c4cc[n+](C)cc4c(C)c3c2c1`, for which the largest response in the series, negative = inhibition was -11.7%.

Take `Cc1cc(=O)n2nc(N3CCCC(C(=O)NCc4cccc(Cl)c4)C3)sc2n1` (stereo unspecified): the largest response in the series, negative = inhibition is 8.1%.

On to `CS(=O)(=O)N(Cc1ccc(Cl)cc1)c1ccc(C(=O)NCCSCc2ccco2)cc1`, for which the largest response in the series, negative = inhibition was 22.6%.

As for `Fc1ccc(COc2cccc(-c3n[nH]c(=S)o3)c2)cc1`, the Potency was 39.8 µM (active).

Turning to `CN1CCN(c2ccccc2NC(=O)COc2ccc(C3CCCCC3)cc2)CC1`, the largest response in the series, negative = inhibition was -19.2%.

For `S=c1[nH]c(-c2cccs2)cn1-c1ccccc1`, the Potency is 15.8 µM (active).

As for `O=S(=O)(c1cccc(Cn2nnc(-c3ccc(F)cc3)n2)c1)N1CCOCC1`, the largest response in the series, negative = inhibition is 3.33%.

As to `COc1ccc(-c2cc(C(=O)N(C)Cc3ccccc3)c3ccccc3n2)cc1`, the largest response in the series, negative = inhibition was -16.8%.

On to `Cc1ccc(NC(=O)c2csc3c2CCCC3)cc1`, for which the largest response in the series, negative = inhibition was -32.4%.

Turning to `CN(C)CCCN(C(=O)c1ccc(S(=O)(=O)N2CCCCCC2)cc1)c1nc2ccc(Br)cc2s1`, the Potency is 50.1 µM (active).

`O=c1oc(-c2ccco2)nc2sc3c(c12)CCCCC3`: the largest response in the series, negative = inhibition was 2.61%.

For the origin of these results see PubChem BioAssay AID1490 (National Center for Advancing Translational Sciences (NCATS), 2009).
